Experiment [1] in a line: inhibitors of TNFa-induced NFkB p65 translocation, primary screen, imaging, HUVEC, MLSMR starter and 10KST1 sets (AID 438;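 active = inhibition above 20% together with a positive visual image hit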;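 also: compound added about 3h40 before a 20 min TNFalpha stimulation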;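 as to inhibition: signal is the nuclear over cytoplasmic p65 intensity ratio per well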). To be noted: HUVEC TNFa-induced p65 nuclear translocation; cell count: measured here: nuclei count (cytotoxicity indicator), at 2.08 µM; inhibition: at 2 µM, stronger effect = higher value, 0% TNFa-plus-vehicle, 100% no-TNFa wells.
Experiment [2] is described as follows: inhibitors of mutant huntingtin aggregation, primary screen, imaging, exon1htt(103Q)mCFP cells, high-content imaging (AID 483;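 active = visual image review flags a hit and inhibition of aggregation exceeds 20%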;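 also: compound exposure lasted 3 days before fixation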;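 as to nuclei count: percent of the per-plate median nuclei count of sample wells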). To be noted: exon1htt(103Q)mCFP cell line, aggregate imaging, at 2 µM; inhibition of aggregation: stronger effect = higher value; nuclei count: measured here: cell count, toxicity.
A short description of experiment [3]: inhibitors of E-selectin induction by TNFa, primary screen, imaging, HUVEC, immunofluorescence, MLSMR starter and 10KST1 sets (AID 487;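 active = visually confirmed hit in the image check and inhibition above 20%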;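 as to inhibition: signal is fraction of cell area covered by stained E-selectin grains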;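 as to nuclei count: 100% = median nuclei count of all wells on the same plate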). The note with it: HUVEC TNFalpha-induced E-selectin immunofluorescence imaging, at 2 µM; inhibition: stronger effect = higher value; nuclei count: measured here: cell number, toxicity.
The target in experiment [4] is Voltage-gated potassium channel subunit beta-2 (Rattus norvegicus) (UniProt P62483). The experiment can be described thus: KvBeta enzyme negative modulators, primary screen, biochemical, NADPH fluorescence (AID 622).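 Also: slope of raw intensity against log time taken from 70 to 1610 s.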 The note with it: recombinant KvBeta, 4-cyanobenzaldehyde reduction, at 10 µM, stronger effect = higher value.
Experiment [5] shares this target. The experiment can be described thus: KvBeta positive modulators, primary screen, biochemical, NADPH fluorescence (AID 623;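 active = NADPH fluorescence slope more negative than the mean of all samples by about 3 SD, 99.7% confidence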;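 also: fluorescence intensity change per second fitted from 20 to 320 s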). The note with it: Recombinant KvBeta, NADPH fluorescence decrease slope, 10 min; at 10 µM; stronger effect = lower value.
The target in experiment [6] is Alpha-2C adrenergic receptor (Homo sapiens) (UniProt P18825). The experiment can be described thus: modulators of alpha2C/GIRK thallium flux, primary screen, cell-based, HEK293 alpha2C/GIRK1/2 (AID 624;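 active = fluorescence slope after compound addition differing from the mean of all screened samples at 99.7% confidence, in either direction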;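 also: slope of fluorescence ratio to pre-addition baseline per second over 15 to 24 s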). The note with it: thallium flux BTC fluorescence, at 10 µM, actives lie on both sides.
Experiment [7] in a line: inhibitors of Sendai virus-induced IRF3 signaling, primary screen, TLR/RLR signaling modifier project, cell-based, Sendai virus stimulus, luciferase, 10K MLSCN set (AID 602276;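 active = inhibition at or above 50% at 10 µM; inactive = inhibition below 50%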;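 also: firefly luciferase from ISG56 promoter only with Renilla not read in this screen; 0% = Sendai virus plus DMSO and 100% = medium plus DMSO without virus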). To be noted: HEK293 RL24 IRF3 luciferase reporter, at 10 µM, stronger effect = higher value.
Experiment [8] is described as follows: inhibitors of poly I:C-induced TLR3 signaling, primary screen, cell-based, poly I:C stimulus, luciferase, 10K MLSCN set (AID 602277;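 active = inhibition of the reporter signal at or above 50%; inactive = inhibition below 50%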). The note with it: HEK293-TLR3 RL24 IRF3 luciferase reporter, at 10 µM, stronger effect = higher value.

The source made the active and inactive calls.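 The calls were made as follows, unless noted: active = fluorescence slope higher than the sample average by over 3 SD (cut at about -0.22 in these data, passing the limit was not always enough); inactive = the rest.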

One may read the inhibition as the relative decrease from the control value, in per cent.

Chain of Voltage-gated potassium channel subunit beta-2 (Rattus norvegicus) (P62483 whole entry, looked up): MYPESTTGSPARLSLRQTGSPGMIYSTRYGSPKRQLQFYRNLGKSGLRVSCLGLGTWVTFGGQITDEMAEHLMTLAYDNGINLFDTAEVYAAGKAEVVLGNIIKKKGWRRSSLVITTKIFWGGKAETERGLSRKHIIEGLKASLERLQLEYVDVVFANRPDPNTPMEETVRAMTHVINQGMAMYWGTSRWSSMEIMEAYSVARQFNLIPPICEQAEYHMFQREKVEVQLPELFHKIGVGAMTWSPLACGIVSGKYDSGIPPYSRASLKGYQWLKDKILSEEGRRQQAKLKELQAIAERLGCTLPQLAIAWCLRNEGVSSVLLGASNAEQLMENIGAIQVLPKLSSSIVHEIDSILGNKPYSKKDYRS
Chain of Alpha-2C adrenergic receptor (Homo sapiens) (P18825 whole entry, looked up): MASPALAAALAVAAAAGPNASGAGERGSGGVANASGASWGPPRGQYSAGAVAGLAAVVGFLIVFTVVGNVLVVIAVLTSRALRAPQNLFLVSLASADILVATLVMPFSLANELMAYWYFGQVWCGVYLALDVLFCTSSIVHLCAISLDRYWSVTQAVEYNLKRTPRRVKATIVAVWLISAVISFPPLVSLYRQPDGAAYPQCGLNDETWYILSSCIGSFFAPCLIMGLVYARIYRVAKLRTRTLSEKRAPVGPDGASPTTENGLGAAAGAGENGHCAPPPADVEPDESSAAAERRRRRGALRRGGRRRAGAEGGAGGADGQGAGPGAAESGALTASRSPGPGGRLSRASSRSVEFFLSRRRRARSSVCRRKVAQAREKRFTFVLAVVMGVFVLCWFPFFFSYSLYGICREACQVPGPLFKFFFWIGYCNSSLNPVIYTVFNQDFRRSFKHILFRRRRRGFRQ

Take `COc1cccc(C2C(C(N)=O)=C(C)Nc3nc(-c4ccccc4Cl)nn32)c1` (stereo not drawn): the cell count in experiment [1] worked out at 804. For the same compound, the inhibition in experiment [1] is -4% (inactive); in experiment [3], -48.3% (inactive); in experiment [7] it was 12.6% (inactive); in experiment [8], 40.8% (inactive). In addition, the inhibition of aggregation in experiment [2] is -14.6% (inactive). Also, the nuclei count worked out at 93.9% in experiment [2] and 110% in experiment [3]. Also, the fluorescence slope in experiment [4] is -0.416 (inactive). Moreover, in experiment [5], the NADPH fluorescence slope was -9.2e-05 (inactive). In addition, the slope in experiment [6] was 0.00547 (inactive).
In the case of `O=C(CSCCSCC(=O)c1ccco1)c1ccco1`, the cell count in experiment [1] is 594. Besides, the inhibition in experiment [1] is -6.1% (inactive); in experiment [3], -44.4% (inactive); in experiment [7], 7.09% (inactive); in experiment [8] it was 7.22% (inactive). The inhibition of aggregation in experiment [2] was -12% (inactive). Further, the values for the nuclei count in experiment [2] and in experiment [3] were 84.7% and 138%, respectively. Besides, the fluorescence slope in experiment [4] was -0.421 (inactive). Further, the NADPH fluorescence slope in experiment [5] is -6.5e-05 (inactive). Further, the slope in experiment [6] is 0.00644 (inactive).
Regarding `CC(=O)c1ccc(-c2nc3ccccc3n2C)o1`, the cell count in experiment [1] came out at 365. The inhibition was 4.7% (inactive) in experiment [1], -11.8% (inactive) in experiment [3], -22.8% (inactive) in experiment [7] and -73.6% (inactive) in experiment [8]. For the same compound, the inhibition of aggregation in experiment [2] was -13.2% (inactive). The nuclei count in experiment [2] was found to be 105%; in experiment [3], 108%. Moreover, in experiment [4], the fluorescence slope was -0.0212 (active). The NADPH fluorescence slope in experiment [5] was 5.6e-07 (inactive). Besides, in experiment [6], the slope is 0.00571 (inactive).
As to `CCCC1c2ccc(C)n2CCN1C(=O)Nc1ccccc1Cl` (stereo not drawn), the cell count in experiment [1] is 243. Further, the inhibition in experiment [1] is 2.3% (inactive); in experiment [3] it was -1% (inactive); in experiment [7] it was -53.4% (inactive); in experiment [8], -190% (inactive). The inhibition of aggregation in experiment [2] was -6.4% (inactive). Moreover, the nuclei count in experiment [2] amounted to 100%; in experiment [3], 94.7%. The fluorescence slope in experiment [4] was -0.564 (inactive). Moreover, the NADPH fluorescence slope in experiment [5] is 2.7e-05 (inactive). In addition, the slope in experiment [6] is 0.0054 (inactive).
For `COc1cc2c(cc1OC)C(C)N(C(=O)Cn1ncc3c1-c1ccccc1OC3)CC2` (stereo not drawn), the cell count in experiment [1] came out at 697. In addition, the inhibition in experiment [1] is -4.8% (inactive); in experiment [3], -39.6% (inactive); in experiment [7], 7.96% (inactive); in experiment [8], 17.3% (inactive). Further, in experiment [2], the inhibition of aggregation is -21.5% (inactive). For the same compound, the nuclei count in experiment [2] worked out at 114%; in experiment [3] it was 117%. The fluorescence slope in experiment [4] was -0.587 (inactive). In experiment [5], the NADPH fluorescence slope is -3.4e-05 (inactive). Moreover, the slope in experiment [6] was 0.008 (inactive).
As to `CCN(CC)Cc1c(C(=O)OC)nnn1-c1nonc1N`, the cell count in experiment [1] is 476. Further, the inhibition in experiment [1] is -0.2% (inactive); in experiment [3], -18.2% (inactive); in experiment [7] it was 4.14% (inactive); in experiment [8], 14.8% (inactive). Moreover, the inhibition of aggregation in experiment [2] was 13.9% (inactive). For the same compound, the figures for the nuclei count in experiment [2] and in experiment [3] were 99.5% and 107%, respectively. For the same compound, the fluorescence slope in experiment [4] is -0.504 (inactive). In addition, the NADPH fluorescence slope in experiment [5] is -0.000189 (inactive). Moreover, in experiment [6], the slope was 0.00521 (inactive).
With `O=S(=O)(c1ccccc1)c1nc(-c2ccco2)oc1NCCCN1CCOCC1`, the cell count in experiment [1] came to 548. Besides, the inhibition in experiment [1] was 0% (inactive); in experiment [3] it was -73.7% (inactive); in experiment [7], 0.535% (inactive); in experiment [8], 4.26% (inactive). Moreover, the inhibition of aggregation in experiment [2] was -3% (inactive). Besides, the values for the nuclei count in experiment [2] and in experiment [3] were 88.3% and 124%, respectively. The fluorescence slope in experiment [4] was -0.502 (inactive). Further, in experiment [5], the NADPH fluorescence slope is 1.1e-05 (inactive). Moreover, the slope in experiment [6] is 0.0038 (inactive).
For `Cn1c(=O)c2c(nc(NCCCO)n2CCc2ccccc2)n(C)c1=O`, in experiment [1], the cell count amounted to 422. The inhibition was 9.7% (inactive) in experiment [1], -27.9% (inactive) in experiment [3], -9.22% (inactive) in experiment [7] and 4.62% (inactive) in experiment [8]. Further, in experiment [2], the inhibition of aggregation is -11.3% (inactive). Also, the nuclei count is 105% in experiment [2] and 103% in experiment [3]. Moreover, the fluorescence slope in experiment [4] was -0.506 (inactive). Further, the NADPH fluorescence slope in experiment [5] is 4.3e-05 (inactive). Moreover, in experiment [6], the slope is 0.00351 (inactive).
Consider `CCC(C)(C(=O)NC1CCCC1)N(Cc1cccs1)C(C)=O` (stereo not drawn), for which the cell count in experiment [1] came out at 472. Further, the inhibition in experiment [1] was 6.2% (inactive); in experiment [3], -15% (inactive); in experiment [7], 14.8% (inactive); in experiment [8], 24.4% (inactive). Also, in experiment [2], the inhibition of aggregation was -9.4% (inactive). For the same compound, the nuclei count in experiment [2] came out at 115%; in experiment [3], 93.8%. The fluorescence slope in experiment [4] is -0.491 (inactive). In addition, the NADPH fluorescence slope in experiment [5] was -1.6e-05 (inactive). Further, the slope in experiment [6] is 0.00646 (inactive).
For the compound `CNc1nnc(-c2cccc(N(C)C)c2)s1`, the cell count in experiment [1] was determined as 742. Moreover, the inhibition in experiment [1] was -5.1% (inactive); in experiment [3], -67.7% (inactive); in experiment [7], -27.7% (inactive); in experiment [8], -96.6% (inactive). In experiment [2], the inhibition of aggregation was -2.3% (inactive). Also, the figures for the nuclei count in experiment [2] and in experiment [3] were 102% and 91.1%, respectively. Also, the fluorescence slope in experiment [4] was -0.135 (active). Further, in experiment [5], the NADPH fluorescence slope is -7.2e-06 (inactive). Moreover, the slope in experiment [6] is 0.00491 (inactive).
For the compound `CC(C)C1N=C2c3ccccc3N=C(SCc3cc(=O)n4ccccc4n3)N2C1=O` (stereo not drawn), the cell count in experiment [1] is 646. Moreover, the inhibition was -10.9% (inactive) in experiment [1], -35.3% (inactive) in experiment [3], 6.75% (inactive) in experiment [7] and -22.1% (inactive) in experiment [8]. In experiment [2], the inhibition of aggregation is 4.4% (inactive). Besides, the nuclei count is 58.8% in experiment [2] and 90% in experiment [3]. Moreover, in experiment [4], the fluorescence slope was -0.451 (inactive). For the same compound, in experiment [5], the NADPH fluorescence slope is 2.2e-05 (inactive). In experiment [6], the slope was 0.00398 (inactive).
In the case of `CCCOC(=O)c1[nH]c2c(c1C)C(=O)CC(c1ccc(OC)c(OC)c1)C2` (stereo not drawn), in experiment [1], the cell count is 235. Moreover, the inhibition in experiment [1] was -2.8% (inactive); in experiment [3] it was 17.6% (inactive); in experiment [7], -11.5% (inactive); in experiment [8], -41.9% (inactive). In experiment [2], the inhibition of aggregation is 2.4% (inactive). Also, the nuclei count in experiment [2] was 101%; in experiment [3], 47.3%. Besides, the fluorescence slope in experiment [4] was -0.408 (inactive). Further, the NADPH fluorescence slope in experiment [5] is 8.6e-06 (inactive). The slope in experiment [6] was 0.00378 (inactive).
Consider `CCOc1ccc(N(CC(=O)Nc2ccc(C)c(C)c2)S(=O)(=O)c2c(C)noc2C)cc1`, for which the cell count in experiment [1] was 713. Besides, the inhibition was 0% (inactive) in experiment [1], -29% (inactive) in experiment [3], 13.3% (inactive) in experiment [7] and 27.5% (inactive) in experiment [8]. Moreover, in experiment [2], the inhibition of aggregation was -19.3% (inactive). Further, the nuclei count in experiment [2] came out at 86.1%; in experiment [3], 100%. Besides, the fluorescence slope in experiment [4] was -0.554 (inactive). In addition, the NADPH fluorescence slope in experiment [5] is -7.2e-07 (inactive). Besides, in experiment [6], the slope is 0.00659 (inactive).

The record behind these values is PubChem BioAssay.
